Measurements from the supplement of paper PMC5499739.
Over roughly 16,000 sequences, “Z-score” has its median near -0.37; the highest 2% begin near 3.2. The sample as a whole holds a higher share of the highest values than the screen did.

The sequences below were run on RBM10 RRM1-ZnF (GST-tagged construct) (assay: RNAcompete 7-mer binding Z-score; higher = stronger binding preference).
Description: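 RNAcompete: 20 pmol GST-tagged RBM10 RNA-binding constructs were incubated with a designed RNA pool of about 241,000 sequences up to 41 nt (1.5 nmol) on glutathione beads for 30 min at 4 °C and washed. Bound RNAs were identified by microarray hybridisation. Each RNA 7-mer is scored by a one-sided Z-score of its enrichment, computed over probes that contain the 7-mer within longer pool sequences.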

Row | Sequence | RNAcompete 7-mer binding Z-score
1 | CUCGCAC | -0.587
2 | GGUAGGC | 1.92
3 | CACCUAU | -0.902
4 | GUUUCGA | -0.396
5 | AGUAGGG | 4.16
6 | UGAGGGA | 4.02
7 | UGGGUGC | 2.92
8 | UAUACGU | -0.357
9 | GGUUAGU | 1.7
10 | UCCAACC | -0.805
11 | CAUCAAG | -0.47
12 | AACGCUG | -0.5
13 | CGGGUUG | 2.79
14 | GGAGGUG | 3.72
15 | AGGGUGG | 4.42
16 | CGGGGUU | 2.77
17 | GUAAGGA | 2.67
18 | AGCUAUG | -0.168
19 | AAAGUCC | -0.561
20 | UGGUGAU | 1.2
21 | UGUGGGC | 2.06
22 | GCAUUUG | -0.477
23 | CAAGGAG | 2.17
24 | AGAAUGU | 0.235

Row | Sequence | RNAcompete 7-mer binding Z-score
25 | UGAUGAC | -0.0512
26 | UUGAGGC | 0.115
27 | AAAGGUA | 3.05
28 | AAACCAC | -0.519
29 | CGGGUGU | 2.14
30 | UUUAUGG | 0.303
31 | GCAGGGA | 2.92
32 | GGCCGAG | 0.462
33 | UUUUAAC | -0.818
34 | UGAAAAG | 0.381
35 | GUAGGGU | 4.46
36 | UGAAGGA | 2.99
37 | UGACACG | 0.0138
38 | UGUAGGG | 3.6
39 | AAUAGGG | 3.28
40 | UAAGGCA | 0.888
41 | GCACACU | -0.295
42 | GAGUGGA | 3.26
43 | GGGGUAG | 4.61
44 | AAGGGAA | 4.37
45 | UGGACGG | 3.09
46 | UGGGAAG | 4.03
47 | UGGGGUG | 4.74
48 | GGGUGGA | 4.53

Row | Sequence | RNAcompete 7-mer binding Z-score
49 | GAUAAGU | 0.313
50 | CGUGCUG | -0.149
51 | CUUUAUG | -0.763
52 | GGGAUAA | 3.48
53 | AGAGCGC | -0.568
54 | ACUUCUC | -0.841
55 | AUGGGUG | 4.03
56 | GGUGUGU | 1.7
57 | UGACUCG | -0.487
58 | CACGCAA | -0.464
59 | AGAUAAA | 0.0463
60 | UCUCUUG | -0.714
61 | GAAGGUU | 2.87
62 | GCAUGGC | 0.176
63 | GAGAAUC | 0.0593
64 | AGGGUUC | 0.985
65 | GUCCGGA | 0.0625
66 | CCAACAC | -0.5
67 | AGUACAA | -0.158
68 | UGCGGGG | 3.26
69 | CCCUUAU | -0.831
70 | CGACUUC | -0.785
71 | GGGGGCU | 2.22
72 | AGUGUGG | 2.95

Row | Sequence | RNAcompete 7-mer binding Z-score
73 | GAGGCAC | 0.628
74 | UGUGGUU | 1.84
75 | UUCUUAG | -0.698
76 | CGGGUAG | 2.18
77 | GAAUGAC | 0.16
78 | AUGGAGG | 4.22
79 | AGCAUAA | -0.292
80 | UUGGGGA | 2.82
81 | GUGUGGG | 3.93
82 | ACGGUGG | 2.76
83 | UUAGGGA | 2.03
84 | UGGGAUA | 3.05
85 | GGAUGGU | 3.9
86 | GCAAAAC | -0.0902
87 | UUGGUUG | 0.917
88 | GAGGUGU | 2.37
89 | GCAUACU | -0.694
90 | ACGUGGG | 2.43
91 | GUGGUGC | 1.76
92 | AGUAGGC | 0.975
93 | CGGGAAA | 2.41
94 | GAAUGGG | 4.76
